Records with an inconclusive call do not appear. Entries that show only a call come without a potency. Unmarked numbers belong to inactive results. Activity calls are given as the source filed them. Calls come from the whole dose curve; as a rule, active = well fitted curve in the direction sought with a large enough effect; inconclusive = small, poorly fitted or top-dose-only effect, or another doubt; inactive = no such curve, though single readings can be large; an effect the other way counts as inactive or inconclusive.
Tests used:
MCC-13 = test: qHTS assay to identify novel small-molecules to repurpose for Merkel cell carcinoma treatment (AID 1296009); conditions: MCC and control cell lines, CellTiter-Glo viability, 72 h; series mostly up to 46 µM; note: nearly all actives have a fitted effect of over 60% in size
Summary of the method: (§1)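 Cell viability, measured as CellTiter-Glo luminescence, was normalized between DMSO and no-cell wells. The cells had been exposed to 8- or 11-point compound dilutions for 72 hr at 37 degree celsius.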

MCC-26 = test: as above; conditions: MCC and control cell lines, CellTiter-Glo viability, 72 h; series mostly up to 46 µM
Summary of the method: as §1

MKL-1 = test: as above; conditions: MCC and control cell lines, CellTiter-Glo viability, 72 h; series mostly up to 46 µM
Summary of the method: as §1

MKL-2 = test: as above; conditions: MCC and control cell lines, CellTiter-Glo viability, 72 h; series mostly up to 46 µM
Summary of the method: as §1

UISO = test: as above; conditions: MCC and control cell lines, CellTiter-Glo viability, 72 h; series mostly up to 46 µM
Summary of the method: as §1

WaGa = test: as above; conditions: MCC and control cell lines, CellTiter-Glo viability, 72 h; series mostly up to 46 µM
Summary of the method: as §1

C33A = test: Primary qHTS to identify gynecologic anti-cancer compounds using libraries of approved drugs and bioactive compounds (AID 1345084); conditions: Gynecologic cancer cell panel viability, ATPlite luminescence, 48 h; series mostly up to 57.5 µM; note: nearly all actives have a fitted effect of over 55% in size
Summary of the method: (§2)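 Five-concentration response, 48 h; readout is ATP-driven luciferase luminescence.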

CAOV3 = test: as above; conditions: Gynecologic cancer cell panel viability, ATPlite luminescence, 48 h; series mostly up to 57.5 µM
Summary of the method: as §2

CASKI = test: as above; conditions: Gynecologic cancer cell panel viability, ATPlite luminescence, 48 h; series mostly up to 57.5 µM
Summary of the method: as §2

Es-2 = test: as above; conditions: Gynecologic cancer cell panel viability, ATPlite luminescence, 48 h; series mostly up to 57.5 µM
Summary of the method: as §2

HeLa = test: as above; conditions: Gynecologic cancer cell panel viability, ATPlite luminescence, 48 h; series mostly up to 57.5 µM
Summary of the method: as §2

Hek293T = test: as above; conditions: Gynecologic cancer cell panel viability, ATPlite luminescence, 48 h, control line for the selectivity index; series mostly up to 57.5 µM
Summary of the method: as §2

JEG-3 = test: as above; conditions: Gynecologic cancer cell panel viability, ATPlite luminescence, 48 h; series mostly up to 57.5 µM
Summary of the method: as §2

OV90 = test: as above; conditions: Gynecologic cancer cell panel viability, ATPlite luminescence, 48 h; series mostly up to 57.5 µM
Summary of the method: as §2

PA-1 = test: as above; conditions: Gynecologic cancer cell panel viability, ATPlite luminescence, 48 h; series mostly up to 57.5 µM
Summary of the method: as §2

Tov-21-G = test: as above; conditions: Gynecologic cancer cell panel viability, ATPlite luminescence, 48 h; series mostly up to 57.5 µM
Summary of the method: as §2

Tov112D = test: as above; conditions: Gynecologic cancer cell panel viability, ATPlite luminescence, 48 h; series mostly up to 57.5 µM
Summary of the method: as §2

[1] = Drug repurposing screens with cells derived from glioblastoma tumor samples (AID 1345199); conditions: GBM patient neurospheres viability, ATP luminescence, 48 h; note: nearly all actives have a fitted effect of over 40% in size
Summary of the method: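 Primary testing used CD133+ neurospheres from four GBM patients, seven concentrations, 48 h exposure and ATP-based viability; confirmation added three slower-growing patient lines.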

SKOV3 = test: Primary qHTS to identify gynecologic anti-cancer compounds using libraries of approved drugs and bioactive compounds (AID 1345084); conditions: Gynecologic cancer cell panel viability, ATPlite luminescence, 48 h; series mostly up to 57.5 µM; note: nearly all actives have a fitted effect of over 55% in size
Summary of the method: as §2

[2] = at 45.9 µM (top of the series), tumour line B
[3] = at 45.9 µM (top of the series), tumour line D
[4] = at 21.2 µM (top of the series), tumour line B
[5] = at 21.2 µM (top of the series), tumour line D
Potency is the fitted concentration of half-maximal effect.

## CCN(Cc1ccc(Cl)nc1)/C(=C/[N+](=O)[O-])NC
MCC-13
  Potency: inactive
MCC-26
  Potency: inactive
MKL-1
  Potency: inactive
MKL-2
  Potency: inactive
UISO
  Potency: inactive
WaGa
  Potency: inactive
C33A
  Potency: inactive
CAOV3
  Potency: inactive
CASKI
  Potency: inactive
Es-2
  Potency: inactive
HeLa
  Potency: inactive
Hek293T
  Potency: inactive
JEG-3
  Potency: inactive
OV90
  Potency: inactive
PA-1
  Potency: inactive
Tov-21-G
  Potency: inactive
Tov112D
  Potency: inactive
[1]; [2]
  activity, negative = cell killing: -9.68%
[1]; [3]
  activity, negative = cell killing: -5.99%

## OC(c1ccccc1)(c1ccccc1)C1CCNCC1
MCC-13
  Potency: inactive
MCC-26
  Potency: inactive
MKL-1
  Potency: inactive
MKL-2
  Potency: inactive
UISO
  Potency: inactive
WaGa
  Potency: inactive
C33A
  Potency: inactive
CAOV3
  Potency: inactive
CASKI
  Potency: inactive
Es-2
  Potency: inactive
HeLa
  Potency: inactive
Hek293T
  Potency: inactive
JEG-3
  Potency: inactive
OV90
  Potency: inactive
PA-1
  Potency: inactive
SKOV3
  Potency: inactive
Tov-21-G
  Potency: inactive
Tov112D
  Potency: inactive
[1]; [4]
  activity, negative = cell killing: -16.1%
[1]; [5]
  activity, negative = cell killing: -0.163%

## NC(=O)CN1CCCC1=O
MCC-13
  Potency: inactive
MCC-26
  Potency: inactive
MKL-1
  Potency: inactive
MKL-2
  Potency: inactive
UISO
  Potency: inactive
WaGa
  Potency: inactive
C33A
  Potency: inactive
CAOV3
  Potency: inactive
CASKI
  Potency: inactive
Es-2
  Potency: inactive
HeLa
  Potency: inactive
Hek293T
  Potency: inactive
JEG-3
  Potency: inactive
OV90
  Potency: inactive
PA-1
  Potency: inactive
SKOV3
  Potency: inactive
Tov-21-G
  Potency: inactive
Tov112D
  Potency: inactive
[1]; [4]
  activity, negative = cell killing: -8.16%
[1]; [5]
  activity, negative = cell killing: -13%
[1]; at 21.3 µM (top of the series), tumour line A
  activity, negative = cell killing: -16.4%

## CCN(CC)Cc1nccn1-c1ccc([N+](=O)[O-])cc1C(=O)c1ccccc1Cl
MCC-13
  Potency: inactive
MCC-26
  Potency: inactive
MKL-1
  Potency: inactive
MKL-2
  Potency: inactive
UISO
  Potency: inactive
WaGa
  Potency: inactive
C33A
  Potency: inactive
CAOV3
  Potency: inactive
CASKI
  Potency: inactive
Es-2
  Potency: inactive
HeLa
  Potency: inactive
Hek293T
  Potency: inactive
JEG-3
  Potency: inactive
SKOV3
  Potency: inactive
Tov-21-G
  Potency: inactive
Tov112D
  Potency: inactive
[1]; [2]
  activity, negative = cell killing: -21%
[1]; [3]
  activity, negative = cell killing: -13.7%
[1]; tumour line A
  Potency: 31.6 µM (active)

## O=C(CCCN1CCC(n2c(=O)[nH]c3ccccc32)CC1)c1ccc(F)cc1
MCC-13
  Potency: inactive
MCC-26
  Potency: inactive
MKL-1
  Potency: inactive
MKL-2
  Potency: inactive
UISO
  Potency: inactive
WaGa
  Potency: inactive
C33A
  Potency: inactive
CAOV3
  Potency: inactive
Es-2
  Potency: inactive
HeLa
  Potency: inactive
Hek293T
  Potency: inactive
JEG-3
  Potency: inactive
OV90
  Potency: inactive
PA-1
  Potency: inactive
SKOV3
  Potency: inactive
Tov-21-G
  Potency: inactive
Tov112D
  Potency: inactive
[1]; [4]
  activity, negative = cell killing: -8.66%
[1]; tumour line A
  Potency: 5.62 µM (active)

## CNC(C)Cc1ccccc1OC (stereo unspecified)
MCC-13
  Potency: inactive
MCC-26
  Potency: inactive
MKL-1
  Potency: inactive
MKL-2
  Potency: inactive
UISO
  Potency: inactive
WaGa
  Potency: inactive
C33A
  Potency: inactive
CAOV3
  Potency: inactive
CASKI
  Potency: inactive
Es-2
  Potency: inactive
HeLa
  Potency: inactive
Hek293T
  Potency: inactive
JEG-3
  Potency: inactive
OV90
  Potency: inactive
PA-1
  Potency: inactive
SKOV3
  Potency: inactive
Tov-21-G
  Potency: inactive
Tov112D
  Potency: inactive
[1]; [2]
  activity, negative = cell killing: -11.6%
[1]; [3]
  activity, negative = cell killing: -21%
[1]; at 46 µM (top of the series), tumour line A
  activity, negative = cell killing: -24.5%

## Cc1ccc([N+](=O)[O-])[c]2c1[O][Hg]2
MCC-13
  Potency: 2.11 µM (active)
MCC-26
  Potency: 1.88 µM (active)
MKL-1
  Potency: 0.133 µM (active)
MKL-2
  Potency: 0.0422 µM (active)
UISO
  Potency: 0.335 µM (active)
WaGa
  Potency: 0.335 µM (active)
C33A
  Potency: 4.47 µM (active)
CASKI
  Potency: 7.94 µM (active)
Es-2
  Potency: 5.62 µM (active)
HeLa
  Potency: 20 µM (active)
Hek293T
  Potency: 5.62 µM (active)
JEG-3
  Potency: 3.55 µM (active)
OV90
  Potency: 12.6 µM (active)
PA-1
  Potency: 2.82 µM (active)
SKOV3
  Potency: 3.98 µM (active)
Tov-21-G
  Potency: 2 µM (active)
Tov112D
  Potency: 5.62 µM (active)

Source: PubChem BioAssay (NCATS)
